Only some compounds are listed: those with a hit (about 4.8% of all), similar ones and a draw of the others.
hgDAF-12 ag: agonists of H. glycines DAF-12 nuclear receptor. HEK293 GAL4-hgDAF12 UAS-luciferase reporter, agonist luminescence; normalized to butyrate control. activation, % at 6.8 µM. 1.8% of 370,000 active;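 active means activation above a cutoff set at the mean of all screened compounds plus 3 SD, cut at about 10% in these data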;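 further: 0% = DMSO wells and 100% = sodium butyrate wells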
SMARCA2 act: SMARCA2 function activation, primary screen; MG213 cells, MMTV-luciferase reporter, dexamethasone, overnight; activation, % at 9.1 µM; 1% of 370,000 active; in the data active means activation above about 7.8%;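 further: 0% = vehicle wells and 100% = reference activator wells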
hcDAF12 agonist: activates DAF-12 receptor from parasite H. contortus; HEK293 hcDAF-12 lit1-tk-luc reporter, luminescence; 0% DMSO, 100% Δ7-dafachronic acid; activation, % at 6.8 µM; 1.4% of 370,000 active; AID 652067;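 active means activation above the mean of all tested compounds plus 3 SD, cut at about 5.5% in these data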;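 further: 100% = response to 3 µM Δ7-dafachronic acid high control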
ssDAF-12 act: activates DAF-12 receptor from parasite S. stercoralis; activation, % at 6.8 µM; AID 652126; HEK293 ssDAF-12/GRIP1 lit1-tk-luc reporter, luminescence; % of 3 µM dafachronic acid response; 1% of 370,000 active;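 active means activation above the mean over all tested compounds plus 3 SD, cut at about 0.9% in these data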;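 further: 0% = DMSO-only wells and 100% = 3 µM delta7-dafachronic acid wells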
DAX1 inh-1: inhibitors of DAX1 repression of SF-1 activated StAR promoter. inhibition, % at 6.8 µM. 1.1% of 370,000 active. HEK293T StAR-luciferase reporter, SF-1/DAX-1 repression relief. AID 652010;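 active means inhibition above the mean over all tested compounds plus 3 SD, cut at about 3.6% in these data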;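 further: 0% = DAX-1 cells with DMSO and 100% = cells lacking DAX-1 with DMSO; higher inhibition means more luminescence from relief of DAX-1 repression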
DAX1 inh-2: NR0B1 (DAX1) inhibition; HEK293 Gal4-DAX1 luciferase reporter, luminescence; 0.99% of 340,000 active; inhibition, % at 6.75 µM; P51843;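 active means inhibition above the mean over all tested compounds plus 3 SD, cut at about 4.2% in these data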;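 further: 0% = DAX1-transfected cells with DMSO and 100% = empty-vector control cells with DMSO; inhibition shows as a rise in luminescence from relieved DAX1 repression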
Target sequence (P51843 207-470 limits assumed): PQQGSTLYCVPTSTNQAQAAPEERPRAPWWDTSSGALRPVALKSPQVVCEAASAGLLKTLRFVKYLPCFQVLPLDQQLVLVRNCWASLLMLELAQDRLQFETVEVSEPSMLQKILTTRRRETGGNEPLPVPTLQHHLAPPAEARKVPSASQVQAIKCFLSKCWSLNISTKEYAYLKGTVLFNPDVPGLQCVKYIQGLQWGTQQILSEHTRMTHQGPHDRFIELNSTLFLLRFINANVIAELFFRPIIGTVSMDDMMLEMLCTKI
DAX1 conf: NR0B1 (human) inhibition, confirmation; shares compounds with DAX1 inh-1; HEK293T StAR-promoter luciferase reporter, SF-1/DAX-1 repression; inhibition, % at 6.8 µM; 87% of 2,400 active;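 active means inhibition above the average of every tested compound plus 3 SD, cut at about 3.8% in these data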;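 further: 0% = DAX-1 cells with DMSO and 100% = no DAX-1 control cells with DMSO; active compounds raise luminescence by relieving repression of the StAR reporter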
SF1 mutant ctr: nonselective inhibitor or artifact in SF-1 mutant DAX1 counter-screen; shares compounds with DAX1 inh-1; HEK293 StAR-luciferase, SF-1 AF2 mutant, luminescence; inhibition, % at 6.8 µM; 78% of 2,400 active; AID 652136;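 active means inhibition above the mean of all tested compounds plus 3 SD, cut at about 3% in these data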;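 further: 0% = DAX-1 transfected cells with DMSO and 100% = cells without DAX-1 with DMSO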
SMARCA2 act conf: SMARCA2 activation, confirmation screen; shares compounds with SMARCA2 act; MG213 cells, MMTV-luciferase with dexamethasone, luminescence, overnight; MG213 cells expressing E1A, Rb sequestered; DMSO wells 0%, reference activator 100%; activation, % at 9.1 µM; 30% of 3,500 active; AID 652260;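 active means activation above its plate's cutoff, the mean activation of tested wells plus 3 SD, cut at about 7.9% in these data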
VP16 Luc act: counter-screen for SMARCA2 activators: GAL4-VP16 luciferase reporter activation; shares compounds with SMARCA2 act; HEK293 GAL4-VP16 pG5luc reporter, luciferase luminescence; scaled: DMSO wells 0%, SAHA wells 100%; activation, % at 9.1 µM; 41% of 3,500 active;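 active means activation above the solvent-only control well mean plus 3 SD, averaged across control plates, cut at about 5.2% in these data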
LXR ag: counter-screen for hcDAF-12 agonists: agonists of human LXR-beta; HEK293 Gal4-LXR tk-luc reporter, luminescence, 24 h; normalized: DMSO 0%, positive control 100%; activation, % at 6.8 µM; shares compounds with hcDAF12 agonist; AID 743027; 3,400 tested, under 10 active;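 active means mean percent activation of the reporter above a cutoff set as the average over tested compounds plus their standard deviation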
Target sequence (P55055 whole entry, looked up, the tested form may be a part): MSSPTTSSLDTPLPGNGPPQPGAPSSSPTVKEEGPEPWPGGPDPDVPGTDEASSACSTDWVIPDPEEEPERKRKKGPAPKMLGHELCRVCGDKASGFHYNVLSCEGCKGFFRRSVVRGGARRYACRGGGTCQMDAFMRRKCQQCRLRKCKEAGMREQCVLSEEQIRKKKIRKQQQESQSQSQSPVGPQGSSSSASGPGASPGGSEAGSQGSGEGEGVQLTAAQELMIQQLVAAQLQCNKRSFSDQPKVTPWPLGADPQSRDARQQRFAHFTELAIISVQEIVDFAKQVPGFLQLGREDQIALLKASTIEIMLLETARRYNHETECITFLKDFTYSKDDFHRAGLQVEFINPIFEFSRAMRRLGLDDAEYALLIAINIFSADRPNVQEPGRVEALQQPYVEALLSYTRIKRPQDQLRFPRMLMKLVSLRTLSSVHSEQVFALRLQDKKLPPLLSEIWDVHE
hcDAF12 ag: hcDAF-12 agonism, confirmation assay; 61% of 3,400 active; HEK293 hcDAF-12 lit1-tk-luc reporter, luminescence; % of Δ7-dafachronic acid response; shares compounds with hcDAF12 agonist; AID 743032; activation, % at 6.8 µM;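 active means mean activation across triplicate tests above the threshold derived from the earlier primary screen, cut at about 5.5% in these data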;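 further: 0% = DMSO only wells and 100% = 3 µM Δ7-dafachronic acid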
hgDAF12 conf: confirmation of H. glycines DAF-12 agonists | shares compounds with hgDAF-12 ag | HEK293 GAL4-hgDAF12 luciferase reporter, agonist mode; percent of butyrate response | activation, % at 6.8 µM | 80% of 3,300 active;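 active means mean activation over triplicate wells above the hit cutoff derived from the earlier primary screen, cut at about 11% in these data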;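 further: 0% = DMSO low control and 100% = 2 mM sodium butyrate high control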
LXR ag 2: counter-screen for DAF-12 agonists: agonists of human LXR-beta | AID 743051 | shares compounds with hgDAF-12 ag | 3,300 tested, under 10 active | HEK293 Gal4-LXR luciferase reporter, 24 h | activation, % at 6.8 µM;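 active means mean activation of the triplicate above a set limit carried over from the primary screen, none filed active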
* = called active by the depositor; nt = no result given.

SMILES	hgDAF-12 ag	SMARCA2 act	hcDAF12 agonist	ssDAF-12 act	DAX1 inh-1	DAX1 inh-2	DAX1 conf	SF1 mutant ctr	hgDAF12 conf	LXR ag 2	others
CSCc1ccc(C(=O)Nc2ccc(C(N)=O)cc2)cc1	13.3*	4.7	4.4	-0.1	5.3*	2.9	9.6*	5.0*	13.1*	0.7
COc1cccc(-c2nc3ccccc3s2)c1O	24.9*	3.7	16.4*	3.5*	7.0*	-0.3	17.9*	8.4*	21.2*	1.1	LXR ag=1.9;hcDAF12 ag=14.8*
CC(=O)N(c1nc2ccccc2s1)N1C(=O)c2ccccc2C1=O	8.0	-3.0	5.4	0.7	0.3	nt	nt	nt	nt	nt
O=C(Nc1nc2ccccc2[nH]1)C1CCCC1	14.8*	1.3	3.6	0.0	4.9*	0.6	6.5*	5.7*	13.1*	1.1
CCC(NC(=O)C1CCCN(c2ncccn2)C1)c1ccccc1 (configuration not stated)	-1.1	-4.0	0.5	-1.4	0.3	nt	nt	nt	nt	nt
Cc1ccc(C(=O)/C=C/c2ccc(Br)cc2)o1	0.8	-1.1	-0.8	-0.8	-1.2	1.1	nt	nt	nt	nt
Cc1cc(-c2cn3ccccc3n2)c(C)n1-c1ccccc1	13.6*	10.2*	5.7*	0.3	4.6*	3.6	16.6*	5.4*	7.2	0.9	SMARCA2 act conf=5.5;VP16 Luc act=8.2*
COc1cc(OC)cc(-c2cc3cc4c(cc3cn2)OCO4)c1	nt	nt	nt	nt	nt	-1.1	nt	nt	nt	nt
Cc1ccc(S(=O)(=O)Nc2ccc(S(=O)(=O)Nc3cc(C)nc(C)n3)cc2)cc1	3.4	-5.7	2.4	-1.1	2.3	1.3	nt	nt	nt	nt
N#C/C(=C/c1ccco1)c1nc2ccccc2s1	16.0*	17.9*	19.7*	4.0*	4.8*	1.7	12.0*	7.7*	21.8*	0.9	SMARCA2 act conf=9.3*;VP16 Luc act=13.7*;LXR ag=1.4;hcDAF12 ag=14.3*
C#CC1(O)C2C=C(OC)C(=O)C1C(c1ccccc1)C2C (configuration not stated)	5.4	-3.5	-0.1	-0.9	0.6	nt	nt	nt	nt	nt
Cc1cc(N2CCC(C)CC2)nc2ccccc12	1.3	nt	-0.1	-0.5	nt	nt	nt	nt	nt	nt
COC(=O)[C@]12C[C@H](CC(=O)NCCC(C)C)C(=O)N(Cc3ccc(Cl)cc3Cl)C1=C[C@H](C1CCCC1)O[C@@H]2C	-0.2	-2.8	-3.2	-1.3	-0.5	nt	nt	nt	nt	nt
COc1cc(NC(=O)[C@@H](Cc2ccccc2)NC(=O)[C@H]2O[C@@H](n3ccc(=O)[nH]c3=O)[C@H](O)[C@@H]2O)cc(OC)c1OC	0.0	-2.0	-0.2	-0.8	0.9	nt	nt	nt	nt	nt
CCN=c1scc(-c2ccc(F)cc2)n1/N=C/c1ccccn1	20.7*	-2.8	1.9	-1.7	6.8*	1.8	7.2*	4.8*	7.8	0.4
COCCNc1nc(-c2cc3ccccc3o2)cs1	15.9*	1.7	8.7*	0.2	6.7*	1.1	9.9*	7.2*	18.3*	1.0	LXR ag=1.5;hcDAF12 ag=7.5*
O=S(=O)(NCCc1ccccc1)c1ccc(-n2cnnn2)cc1	2.8	-1.2	1.1	-1.1	-0.2	1.3	nt	nt	nt	nt
COc1nc(C)ccc1-c1noc(-c2ccco2)n1	15.1*	7.3	7.8*	0.7	5.0*	0.5	11.8*	5.4*	14.8*	0.7	LXR ag=1.7;hcDAF12 ag=6.6*
COC(=O)[C@]12C[C@H](CC(=O)N3CCSCC3)C(=O)N(Cc3ccco3)C1=C[C@H](C(C)C)O[C@@H]2C1CC1	-3.3	1.1	-1.1	-1.5	0.6	nt	nt	nt	nt	nt
CNC(=S)Nc1ccc(-c2nc3ccc(C)cc3s2)cc1	18.2*	5.4	7.3*	1.8*	5.9*	0.7	11.8*	6.2*	24.2*	1.0	LXR ag=1.8;hcDAF12 ag=8.9*
O=C(O)c1ccc(Nc2nc(-c3ccccc3)cs2)cc1	15.5*	7.2	5.0	0.8	5.0*	2.3	12.6*	7.7*	16.5*	0.6
O=C(Nc1ccc(S(=O)(=O)N2CCCC2)cc1)c1ccc(Br)o1	0.1	-1.5	0.4	-1.5	-0.1	-1.2	nt	nt	nt	nt
CCCCCCCCNS(=O)(=O)/C=C/c1ccccc1CNC(=O)OC(C)(C)C	6.9	-5.1	-2.6	-0.8	-0.4	nt	nt	nt	nt	nt
O=C(CCCc1ccccc1)Nc1ccc2c(c1)OCCO2	22.3*	9.3*	8.2*	0.8	6.1*	0.5	9.0*	4.9*	15.1*	0.9	SMARCA2 act conf=4.5;VP16 Luc act=8.8*;LXR ag=1.2;hcDAF12 ag=9.1*
c1ccc2oc(-c3csc(N4CCOCC4)n3)cc2c1	18.0*	4.3	9.3*	0.3	7.7*	0.6	11.2*	3.2*	15.4*	0.9	LXR ag=1.3;hcDAF12 ag=7.8*
c1ccc(Nc2nnc(SCc3cccc4ccccc34)s2)cc1	2.1	1.2	-2.4	-0.6	0.2	1.9	nt	nt	nt	nt
O=C(Nc1ccccc1)Nc1ccc2c(c1)CCC2	16.3*	3.1	4.7	0.8	10.2*	1.7	7.5*	5.0*	15.2*	0.7
Cc1c(NC(=S)NC(=O)c2sc3ccccc3c2Cl)cccc1C(=O)O	17.9*	2.8	2.7	0.2	5.9*	-0.6	9.6*	6.8*	15.7*	0.5
C[C@H](CO)N1C[C@H](C)[C@@H](CN(C)C(=O)Nc2ccnc(N3CCOCC3)c2)OCc2cn(nn2)CCCC1=O	-4.3	-1.1	0.9	-0.3	1.1	nt	nt	nt	nt	nt
